Measurements from PubChem BioAssay (NCI).
Compounds without any hit were thinned out: in the full panel of roughly 79,000, 15% have a hit. Values without a mark were called inactive. Calls of active or inactive are those of the source. Cut-off read from the data, not from the text of the source: active = growth inhibition above about 70%; inactive = the rest.

Assays:
[1] = NCI Yeast Anticancer Drug Screen. Data for the rad52 strain (AID 147);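 note: 0% = growth of vehicle-treated control cultures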; settings: S. cerevisiae rad52 mutant growth inhibition, stronger effect = higher value
In short: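 DNA repair-defective yeast; compound exposure; growth scored against vehicle controls.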

[2] = NCI Yeast Anticancer Drug Screen. Data for the mgt1 strain (AID 153); settings: S. cerevisiae mgt1 mutant growth inhibition, stronger effect = higher value
In short: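 Growth inhibition relative to vehicle controls was scored for the mgt1 yeast strain after compound exposure.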

[3] = NCI Yeast Anticancer Drug Screen. Data for the rad50 strain (AID 155);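 note: 0% = growth of vehicle-only cultures of the same strain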; settings: S. cerevisiae rad50 strain growth inhibition, stronger effect = higher value
In short: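 Compounds were tested on a yeast strain with an engineered DNA damage repair alteration; the reported value is growth inhibition normalised to vehicle treatment.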

[4] = NCI Yeast Anticancer Drug Screen. Data for the mec2-1 strain (AID 157); settings: S. cerevisiae mec2-1 strain, stronger effect = higher value
In short: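 Growth inhibition is read against vehicle-treated controls after compound exposure of the mec2-1 yeast strain, which is defective in DNA damage repair or cell cycle control.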

[5] = NCI Yeast Anticancer Drug Screen. Data for the rad14 strain (AID 159);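 note: 0% = growth of vehicle-treated control cultures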; settings: S. cerevisiae rad14 strain growth inhibition, stronger effect = higher value
In short: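 Compound-treated yeast with a defined DNA-repair lesion; growth inhibition normalised to vehicle-treated cultures.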

[6] = NCI Yeast Anticancer Drug Screen. Data for the sgs1 mgt1 strain (AID 161);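 note: 0% = growth of cultures given vehicle only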; settings: S. cerevisiae sgs1 mgt1 strain, stronger effect = higher value
In short: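 Percent growth inhibition was derived by comparing compound-exposed mutant yeast with vehicle-exposed cultures. The strain carries alterations in DNA damage repair.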

[7] = NCI Yeast Anticancer Drug Screen. Data for the CLN2oe strain (AID 163);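 note: 0% = growth of vehicle-only control cultures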; settings: S. cerevisiae CLN2oe strain, stronger effect = higher value
In short: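 Compound-treated yeast; growth vs vehicle ctrl = % inhibition. Genetically altered strain (cell-cycle control).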

[8] = NCI Yeast Anticancer Drug Screen. Data for the cln2 rad14 strain (AID 165);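 note: 0% = growth equal to vehicle treated cultures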; settings: S. cerevisiae cln2 rad14 strain, stronger effect = higher value
In short: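 Growth inhibition, relative to vehicle-treated controls, is the read-out. The test organism is a yeast strain with defined genetic alterations, cln2 rad14.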

[9] = NCI Yeast Anticancer Drug Screen. Data for the bub3 strain (AID 167); settings: S. cerevisiae bub3 mutant strain, stronger effect = higher value
In short: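 Growth of a checkpoint-deficient yeast mutant is measured after compound exposure. Values represent inhibition relative to vehicle.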

[10] = NCI Yeast Anticancer Drug Screen. Data for the wt2 strain (AID 169);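 note: 0% = growth of vehicle-treated yeast cultures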; settings: S. cerevisiae wt2 strain growth inhibition, stronger effect = higher value
In short: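 Compound exposure of yeast; growth compared with vehicle controls; inhibition reported.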

[11] = NCI Yeast Anticancer Drug Screen. Data for the mlh1 strain (AID 171);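 note: 0% = growth of vehicle-treated control cultures of the same strain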; settings: S. cerevisiae mlh1 strain growth inhibition, stronger effect = higher value
In short: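 Compounds are applied to a genetically altered yeast strain, and its growth is compared with that of vehicle-treated cultures to give percent inhibition.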

[12] = NCI Yeast Anticancer Drug Screen. Data for the sgs1 strain (AID 173);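 note: 0% = growth of vehicle-only control cultures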; settings: S. cerevisiae sgs1 mutant, stronger effect = higher value
In short: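 Compounds applied to genetically altered yeast; growth compared with vehicle-treated cultures to give % inhibition.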

[13] = NCI Yeast Anticancer Drug Screen. Data for the mlh1 rad18 strain (AID 175); settings: S. cerevisiae mlh1 rad18 strain growth inhibition, stronger effect = higher value
In short: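 Cells of a genetically altered yeast strain, deficient in DNA damage repair, were treated with compound. Their growth was then compared with that of vehicle-treated cultures to give inhibition.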

[14] = NCI Yeast Anticancer Drug Screen. Data for the rad18 strain (AID 177); settings: S. cerevisiae rad18 mutant growth inhibition, stronger effect = higher value
In short: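 Compounds are applied to a repair-deficient yeast strain, and growth is compared with that of vehicle-treated cultures to give percent inhibition.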

[15] = NCI Yeast Anticancer Drug Screen. Data for the rad50EPP+ strain (AID 151);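 note: 0% = growth of vehicle-treated control cultures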; settings: S. cerevisiae rad50 mutant strain, stronger effect = higher value
In short: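 rad50EPP+ yeast treated with test compounds. Readout: growth vs vehicle control.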

[16] = at 5.0 µM (retest, dose inferred, filed as 0.5)
[17] = at 50.0 µM (retest, dose inferred, filed as 5.0)

For O=C1Oc2ccccc2C(=O)/C1=C/N1C(=O)N/C(=C\c2ccccc2Br)C1=O, the growth inhibition ([1]; at 1.2 µM) was 1%, the growth inhibition ([1]; at 3.7 µM) was 4% and the growth inhibition ([1]; at 11.0 µM) was 13%. For the same molecule, the growth inhibition ([1]; at 33.0 µM) was 43%, the growth inhibition ([1]; at 100.0 µM) was 91% (active) and the growth inhibition ([2]; at 1.2 µM) was 0%. The growth inhibition ([2]; at 3.7 µM) was 1%, the growth inhibition ([2]; at 11.0 µM) was 7% and the growth inhibition ([2]; at 33.0 µM) was 25%. For the same molecule, the growth inhibition ([2]; at 100.0 µM) was 96% (active), the growth inhibition ([3]; at 1.2 µM) was -2% and the growth inhibition ([3]; at 3.7 µM) was -11%. For the same molecule, the growth inhibition [3, 16] was -6%, the growth inhibition ([3]; at 11.0 µM) was -3% and the growth inhibition ([3]; at 33.0 µM) was 40%. For the same molecule, the growth inhibition [3, 17] was 54%, the growth inhibition ([3]; at 50.0 µM) was 91.9% (active) and the growth inhibition ([3]; at 100.0 µM) was 95% (active). The growth inhibition ([4]; at 1.2 µM) was 1%, the growth inhibition ([4]; at 3.7 µM) was 1% and the growth inhibition [4, 16] was -15%. It also gave a growth inhibition ([4]; at 11.0 µM) of 7%, a growth inhibition ([4]; at 33.0 µM) of 27% and a growth inhibition [4, 17] of 5%. For the same molecule, the growth inhibition ([4]; at 50.0 µM) was 56.1%, the growth inhibition ([4]; at 100.0 µM) was 86% (active) and the growth inhibition ([5]; at 1.2 µM) was 1%. It also gave a growth inhibition ([5]; at 3.7 µM) of 2%, a growth inhibition ([5]; at 11.0 µM) of 13% and a growth inhibition ([5]; at 33.0 µM) of 59%. For the same molecule, the growth inhibition ([5]; at 100.0 µM) was 97% (active), the growth inhibition [6, 16] was -3% and the growth inhibition [6, 17] was 17%. For the same molecule, the growth inhibition ([6]; at 50.0 µM) was 89.7% (active), the growth inhibition ([7]; at 1.2 µM) was -3% and the growth inhibition ([7]; at 3.7 µM) was 4%. It also gave a growth inhibition ([7]; at 11.0 µM) of 14%, a growth inhibition ([7]; at 33.0 µM) of 33% and a growth inhibition ([7]; at 100.0 µM) of 56%. It also gave a growth inhibition [8, 16] of 15%, a growth inhibition [8, 17] of 13% and a growth inhibition ([8]; at 50.0 µM) of 39.5%. For the same molecule, the growth inhibition ([9]; at 1.2 µM) was 0%, the growth inhibition ([9]; at 3.7 µM) was -1% and the growth inhibition [9, 16] was 7%. It also gave a growth inhibition ([9]; at 11.0 µM) of 6%, a growth inhibition ([9]; at 33.0 µM) of 29% and a growth inhibition [9, 17] of 33%. For the same molecule, the growth inhibition ([9]; at 50.0 µM) was 94.5% (active), the growth inhibition ([9]; at 100.0 µM) was 83% (active) and the growth inhibition ([10]; at 1.2 µM) was 1%. It also gave a growth inhibition ([10]; at 3.7 µM) of 2%, a growth inhibition ([10]; at 11.0 µM) of 6% and a growth inhibition ([10]; at 33.0 µM) of 33%. For the same molecule, the growth inhibition ([10]; at 100.0 µM) was 96% (active), the growth inhibition ([11]; at 1.2 µM) was 0% and the growth inhibition ([11]; at 3.7 µM) was 5%. The growth inhibition ([11]; at 11.0 µM) was 12%, the growth inhibition ([11]; at 33.0 µM) was 43% and the growth inhibition ([11]; at 100.0 µM) was 97% (active). It also gave a growth inhibition ([12]; at 1.2 µM) of 2%, a growth inhibition ([12]; at 3.7 µM) of 5% and a growth inhibition ([12]; at 11.0 µM) of 14%. For the same molecule, the growth inhibition ([12]; at 33.0 µM) was 54%, the growth inhibition ([12]; at 100.0 µM) was 96% (active) and the growth inhibition [13, 16] was 4%. The growth inhibition [13, 17] was 52%, the growth inhibition ([13]; at 50.0 µM) was 95.5% (active) and the growth inhibition ([14]; at 1.2 µM) was -1%. For the same molecule, the growth inhibition ([14]; at 3.7 µM) was 1%, the growth inhibition ([14]; at 11.0 µM) was 6% and the growth inhibition ([14]; at 33.0 µM) was 51%. The growth inhibition ([14]; at 100.0 µM) was 94% (active).

For CC(C)OC(=O)NNc1cccc(Cl)c1, the growth inhibition ([1]; at 1.2 µM) was 1%, the growth inhibition ([1]; at 3.7 µM) was 10% and the growth inhibition ([1]; at 11.0 µM) was 57%. For the same molecule, the growth inhibition ([1]; at 33.0 µM) was 96% (active), the growth inhibition ([1]; at 100.0 µM) was 97% (active) and the growth inhibition ([15]; at 1.2 µM) was 6%. The growth inhibition ([15]; at 3.7 µM) was 33%, the growth inhibition ([15]; at 11.0 µM) was 93% (active) and the growth inhibition ([15]; at 33.0 µM) was 98% (active). The growth inhibition ([15]; at 100.0 µM) was 98% (active), the growth inhibition ([2]; at 1.2 µM) was 0% and the growth inhibition ([2]; at 3.7 µM) was 7%. The growth inhibition ([2]; at 11.0 µM) was 87% (active), the growth inhibition ([2]; at 33.0 µM) was 98% (active) and the growth inhibition ([2]; at 100.0 µM) was 99% (active). It also gave a growth inhibition ([3]; at 1.2 µM) of 4%, a growth inhibition ([3]; at 3.7 µM) of 26% and a growth inhibition [3, 16] of 13%. The growth inhibition ([3]; at 11.0 µM) was 98% (active), the growth inhibition ([3]; at 33.0 µM) was 98% (active) and the growth inhibition [3, 17] was 95% (active). For the same molecule, the growth inhibition ([3]; at 50.0 µM) was 96.1% (active), the growth inhibition ([3]; at 100.0 µM) was 97% (active) and the growth inhibition ([4]; at 1.2 µM) was 0%. It also gave a growth inhibition ([4]; at 3.7 µM) of 11%, a growth inhibition [4, 16] of 21% and a growth inhibition ([4]; at 11.0 µM) of 55%. For the same molecule, the growth inhibition ([4]; at 33.0 µM) was 96% (active), the growth inhibition [4, 17] was 96% (active) and the growth inhibition ([4]; at 50.0 µM) was 99.2% (active). The growth inhibition ([4]; at 100.0 µM) was 98% (active), the growth inhibition [6, 16] was 27% and the growth inhibition [6, 17] was 98% (active). The growth inhibition ([6]; at 50.0 µM) was 96.8% (active), the growth inhibition ([7]; at 1.2 µM) was -7% and the growth inhibition ([7]; at 3.7 µM) was -6%. The growth inhibition ([7]; at 11.0 µM) was 17%, the growth inhibition ([7]; at 33.0 µM) was 53% and the growth inhibition ([7]; at 100.0 µM) was 84% (active). For the same molecule, the growth inhibition [8, 16] was 51%, the growth inhibition [8, 17] was 99% (active) and the growth inhibition ([8]; at 50.0 µM) was 97.8% (active). For the same molecule, the growth inhibition ([9]; at 1.2 µM) was 3%, the growth inhibition ([9]; at 3.7 µM) was 44% and the growth inhibition [9, 16] was 83% (active). The growth inhibition ([9]; at 11.0 µM) was 98% (active), the growth inhibition ([9]; at 33.0 µM) was 98% (active) and the growth inhibition [9, 17] was 98% (active). For the same molecule, the growth inhibition ([9]; at 50.0 µM) was 99% (active), the growth inhibition ([9]; at 100.0 µM) was 98% (active) and the growth inhibition ([10]; at 1.2 µM) was 1%. The growth inhibition ([10]; at 3.7 µM) was 13%, the growth inhibition ([10]; at 11.0 µM) was 80% (active) and the growth inhibition ([10]; at 33.0 µM) was 97% (active). For the same molecule, the growth inhibition ([10]; at 100.0 µM) was 98% (active), the growth inhibition ([11]; at 1.2 µM) was -1% and the growth inhibition ([11]; at 3.7 µM) was 4%. For the same molecule, the growth inhibition ([11]; at 11.0 µM) was 55%, the growth inhibition ([11]; at 33.0 µM) was 98% (active) and the growth inhibition ([11]; at 100.0 µM) was 99% (active). For the same molecule, the growth inhibition ([12]; at 1.2 µM) was 2%, the growth inhibition ([12]; at 3.7 µM) was 23% and the growth inhibition ([12]; at 11.0 µM) was 97% (active). The growth inhibition ([12]; at 33.0 µM) was 98% (active), the growth inhibition ([12]; at 100.0 µM) was 98% (active) and the growth inhibition [13, 16] was 69%. The growth inhibition [13, 17] was 96% (active), the growth inhibition ([13]; at 50.0 µM) was 98% (active) and the growth inhibition ([14]; at 1.2 µM) was 9%. For the same molecule, the growth inhibition ([14]; at 3.7 µM) was 61%, the growth inhibition ([14]; at 11.0 µM) was 98% (active) and the growth inhibition ([14]; at 33.0 µM) was 98% (active). The growth inhibition ([14]; at 100.0 µM) was 98% (active).
